Reference: PubChem BioAssay AID1159580 (chemical genetic matrix, 2015)
“And” between values parts separate entries of the source, which are not always exact repeats. Identical values can stand only once. In all, about 5,500 compounds went through this assay and about 2,000 (36%) were called active. Inconclusive results (about 18%) are left out. No stated cut-off is given here; in the data, active means normalized growth mostly below about 0.91 (no sharp cut-off); inconclusive means no clear call, values can overlap the other calls; inactive means mostly above about 0.92. Some of the results follow.

Test: chemical genetic growth profiling, strain panel (AID 1159580);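 further: tested at 20 µM; growth read once vehicle control cultures reached saturation at 30 °C; 1 = growth at the plate median or of vehicle wells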
Settings: S. cerevisiae deletion strains, growth OD

Measured: normalized growth

O=c1c(O)cccc2cc(O)c(O)c(O)c12
inactive: locus YBR021W, strain FUR4, stronger effect = lower value 0.921 | locus YDL005C, strain med2, stronger effect = lower value 0.978 | locus YDL040C, strain nat1, stronger effect = lower value 0.946 | locus YDR001C, strain nth1, stronger effect = lower value 0.925 | locus YER110C, stronger effect = lower value 1.02 | locus YGL227W, strain vid30, stronger effect = lower value 0.954 | locus YGL240W, strain doc1, stronger effect = lower value 0.968 | locus YHR094C, strain hxt1, stronger effect = lower value 0.98 | locus YJL168C, strain set2, stronger effect = lower value 0.966 | locus YKR091W, strain srl3, stronger effect = lower value 0.939 | locus YLR102C, strain apc9, stronger effect = lower value 1.02 | locus YMR078C, strain ctf18, stronger effect = lower value 0.971 | locus YMR125W, strain sto1, stronger effect = lower value 0.955 | locus YNL298W, strain CLA4, stronger effect = lower value 0.969 | locus YNL307C, strain MCK1, stronger effect = lower value 0.959 | locus YOL012C, strain htz1 0.272 | locus YOR136W, strain idh2, stronger effect = lower value 0.925 | locus YOR316C, strain cot1, stronger effect = lower value 1 | locus YPR119W, strain clb2, stronger effect = lower value 1.01
active: locus YAL021C, strain ccr4, stronger effect = lower value 0.082 | locus YAL026C, strain drs2, stronger effect = lower value 0.425 | locus YAL030W, strain snc1, stronger effect = lower value 0.884 | locus YBL061C, strain skt5, stronger effect = lower value 0.798 | locus YBR009C, strain hhf1, stronger effect = lower value 0.76 | locus YBR023C, strain chs3, stronger effect = lower value 0.668 | locus YBR171W, strain sec66, stronger effect = lower value 0.881 | locus YBR229C, strain ROT2, stronger effect = lower value 0.844 | locus YBR231C, strain swc5, stronger effect = lower value 0.623 | locus YBR279W, strain paf1, stronger effect = lower value 0.856 | locus YCL011C, strain gbp2, stronger effect = lower value 0.859 | locus YCL016C, strain dcc1, stronger effect = lower value 0.858 | locus YCL029C, strain bik1, stronger effect = lower value 0.443 | locus YCL061C, strain MRC1, stronger effect = lower value 0.833 | locus YCL069W, strain vba3, stronger effect = lower value 0.858 | locus YCR088W, strain abp1, stronger effect = lower value 0.875 | locus YDL035C, strain GPR1, stronger effect = lower value 0.678 | locus YDL074C, strain BRE1, stronger effect = lower value 0.497 | locus YDL101C, strain DUN1, stronger effect = lower value 0.457 | locus YDL185W, strain tfp1, stronger effect = lower value 0.501 | locus YDL192W, strain arf1, stronger effect = lower value 0.742 | locus YDR069C, strain doa4, stronger effect = lower value 0.166 | locus YDR101C, strain arx1, stronger effect = lower value 0.479 | locus YDR137W, strain rgp1, stronger effect = lower value 0.126 | locus YDR159W, strain sac3, stronger effect = lower value 0.149 | locus YDR162C, strain NBP2, stronger effect = lower value 0.515 | locus YDR195W, strain ref2 0.692 | locus YDR297W, strain sur2, stronger effect = lower value 0.877 | locus YDR318W, strain mcm21, stronger effect = lower value 0.885 | locus YDR334W, strain swr1, stronger effect = lower value 0.515 | locus YDR335W, strain msn5, stronger effect = lower value 0.18 | locus YDR388W, stronger effect = lower value 0.855 | locus YDR392W, strain spt3, stronger effect = lower value 0.738 | locus YDR502C, strain sam2, stronger effect = lower value 0.569 | locus YEL003W, strain gim4, stronger effect = lower value 0.671 | locus YEL037C, strain rad23, stronger effect = lower value 0.716 | locus YEL061C, strain CIN8 (second series), stronger effect = lower value 0.878 | locus YER015W, strain faa2, stronger effect = lower value 0.593 | locus YER016W, strain bim1, stronger effect = lower value 0.904 | locus YER111C, strain swi4, stronger effect = lower value 0.22 | locus YER155C, strain BEM2 (second series), stronger effect = lower value 0.489 | locus YER155C, strain BEM2, stronger effect = lower value 0.664 | locus YER167W, strain BCK2, stronger effect = lower value 0.865 | locus YFR010W, strain ubp6, stronger effect = lower value 0.509 | locus YGL078C, strain dbp3, stronger effect = lower value 0.841 | locus YGL086W, strain mad1, stronger effect = lower value 0.758 | locus YGL167C, strain pmr1, stronger effect = lower value 0.757 | locus YGL173C, strain kem1, stronger effect = lower value 0.497 | locus YGL248W, strain PDE1, stronger effect = lower value 0.775 | locus YGL253W, strain hxk2, stronger effect = lower value 0.71 | locus YGR135W, strain pre9, stronger effect = lower value 0.822 | locus YGR252W, strain gcn5, stronger effect = lower value 0.716 | locus YHR013C, strain ard1, stronger effect = lower value 0.577 | locus YHR027C, strain rpn1, stronger effect = lower value 0.554 | locus YHR030C, strain SLT2, stronger effect = lower value 0.898 and 0.73 | locus YHR079C, strain IRE1 (second series), stronger effect = lower value 0.182 | locus YHR079C, strain IRE1, stronger effect = lower value 0.654 | locus YHR129C, strain ARP1, stronger effect = lower value 0.693 | locus YHR142W, strain chs7, stronger effect = lower value 0.536 | locus YHR200W, strain rpn10, stronger effect = lower value 0.817 | locus YIL066C, strain RNR3, stronger effect = lower value 0.768 | locus YIL073C, strain SPO22, stronger effect = lower value 0.508 | locus YIL125W, strain kgd1, stronger effect = lower value 0.783 | locus YIR030C, strain dcg1, stronger effect = lower value 0.812 | locus YJL092W, strain hpr5, stronger effect = lower value 0.9 | locus YJL095W, strain BCK1 (second series), stronger effect = lower value 0.754 | locus YJL095W, strain BCK1, stronger effect = lower value 0.105 and 0.759 | locus YJL115W, strain asf1, stronger effect = lower value 0.894 | locus YJL129C, strain trk1, stronger effect = lower value 0.547 | locus YJL134W, strain LCB3, stronger effect = lower value 0.872 | locus YJL154C, strain vps35, stronger effect = lower value 0.816 | locus YJL164C, strain tpk1, stronger effect = lower value 0.714 | locus YJL166W, strain qcr8, stronger effect = lower value 0.802 | locus YJL187C, strain SWE1 (second series), stronger effect = lower value 0.22 | locus YJL187C, strain SWE1, stronger effect = lower value 0.813 | locus YJR066W, strain TOR1, stronger effect = lower value 0.684 | locus YJR075W, strain HOC1, stronger effect = lower value 0.82 | locus YKL009W, strain mrt4, stronger effect = lower value 0.345 | locus YKL068W, stronger effect = lower value 0.928 | locus YKL085W, strain MDH1 (second series), stronger effect = lower value 0.818 | locus YKL085W, strain MDH1, stronger effect = lower value 0.818 | locus YKL160W, strain elf1, stronger effect = lower value 0.853 | locus YKR001C, strain vps1, stronger effect = lower value 0.818 | locus YKR026C, strain gcn3, stronger effect = lower value 0.915 | locus YLL001W, strain dnm1, stronger effect = lower value 0.699 | locus YLL026W, stronger effect = lower value 0.841 | locus YLL041C, strain sdh2, stronger effect = lower value 0.902 | locus YLR027C, strain aat2, stronger effect = lower value 0.815 | locus YLR039C, strain RIC1, stronger effect = lower value 0.481 | locus YLR058C, strain SHM2, stronger effect = lower value 0.22 | locus YLR113W, strain HOG1, stronger effect = lower value 0.51 | locus YLR221C, strain rsa3, stronger effect = lower value 0.78 | locus YLR258W, strain gsy2, stronger effect = lower value 0.83 | locus YLR262C, strain YPT6 (second series), stronger effect = lower value 0.485 | locus YLR268W, strain sec22, stronger effect = lower value 0.515 | locus YLR320W, strain mms22, stronger effect = lower value 0.595 | locus YLR330W, strain CHS5, stronger effect = lower value 0.852 | locus YLR342W, strain FKS1 (second series), stronger effect = lower value 0.564 | locus YLR342W, strain FKS1, stronger effect = lower value 0.764 | locus YLR357W, strain rsc2, stronger effect = lower value 0.632 | locus YLR370C, strain arc18, stronger effect = lower value 0.656 | locus YLR371W, strain rom2, stronger effect = lower value 0.746 | locus YLR384C, strain iki3, stronger effect = lower value 0.799 | locus YLR418C, strain cdc73, stronger effect = lower value 0.458 | locus YML016C, strain PPZ1, stronger effect = lower value 0.583 | locus YML032C, strain rad52, stronger effect = lower value 0.522 | locus YML120C, strain ndi1, stronger effect = lower value 0.0997 | locus YML124C, strain tub3, stronger effect = lower value 0.839 | locus YMR058W, strain fet3, stronger effect = lower value 0.179 | locus YMR129W, stronger effect = lower value 0.919 | locus YMR205C, strain PFK2, stronger effect = lower value 0.511 | locus YMR223W, strain ubp8, stronger effect = lower value 0.838 | locus YMR231W, strain pep5, stronger effect = lower value 0.183 | locus YMR307W, strain GAS1, stronger effect = lower value 0.586 | locus YNL067W, strain RPL9B, stronger effect = lower value 0.699 | locus YNL071W, strain lat1, stronger effect = lower value 0.833 | locus YNL153C, strain GIM3, stronger effect = lower value 0.511 | locus YNL183C, strain NPR1, stronger effect = lower value 0.66 | locus YNL209W, strain ssb2, stronger effect = lower value 0.398 | locus YNL233W, strain BNI4, stronger effect = lower value 0.741 | locus YNL248C, strain rpa49, stronger effect = lower value 0.811 | locus YNL250W, strain rad50, stronger effect = lower value 0.76 | locus YNL271C, strain bni1, stronger effect = lower value 0.841 | locus YNL322C, strain KRE1 (second series), stronger effect = lower value 0.237 | locus YNR049C, strain mso1, stronger effect = lower value 0.898 | locus YNR052C, strain pop2, stronger effect = lower value 0.185 | locus YOL006C, strain TOP1, stronger effect = lower value 0.423 | locus YOL147C, strain pex11, stronger effect = lower value 0.689 | locus YOR001W, strain rrp6, stronger effect = lower value 0.686 | locus YOR061W, strain CKA2, stronger effect = lower value 0.734 | locus YOR069W, strain VPS5, stronger effect = lower value 0.775 | locus YOR070C, strain gyp1, stronger effect = lower value 0.901 | locus YOR080W, strain dia2, stronger effect = lower value 0.553 | locus YOR083W, strain WHI5, stronger effect = lower value 0.737 | locus YOR106W, strain vam3, stronger effect = lower value 0.367 | locus YOR144C, strain elg1, stronger effect = lower value 0.545 | locus YOR184W, strain ser1, stronger effect = lower value 0.636 | locus YOR231W, strain MKK1, stronger effect = lower value 0.665 | locus YOR265W, strain rbl2, stronger effect = lower value 0.871 | locus YOR270C, strain vph1, stronger effect = lower value 0.16 | locus YOR290C, strain snf2, stronger effect = lower value 0.105 | locus YPL051W, strain arl3, stronger effect = lower value 0.525 | locus YPL078C, strain atp4, stronger effect = lower value 0.284 | locus YPL106C, strain sse1, stronger effect = lower value 0.747 | locus YPL240C, strain hsp82, stronger effect = lower value 0.864 | locus YPL241C, strain CIN2, stronger effect = lower value 0.841 | locus YPL256C, strain CLN2, stronger effect = lower value 0.601 | locus YPR141C, strain kar3, stronger effect = lower value 0.607 | locus YPR163C, strain tif3, stronger effect = lower value 0.884 | locus YPR167C, strain met16, stronger effect = lower value 0.871 | strain wtn01, stronger effect = lower value 0.761
